Experimental findings from PubChem BioAssay (NCI) are described below.

About 83,000 compounds went through this panel and 20% of them were active in at least one assay; those are over-represented in the sample as a whole.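 In brief: 96-well plates, 48 h treatment, single concentration, percent growth endpoint.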 Values without a mark were called inactive. Activity calls are given as the source filed them. Rule for the calls: active = growth percent below 10; inactive = the rest.

Some test systems named below: SK-MEL-2 melanoma; EKVX NSCLC; SN12C renal; UO-31 renal; TK-10 renal; ACHN renal; A498 renal; CCRF-CEM leukemia; MOLT-4 leukemia; SR leukemia; RPMI-8226 leukemia; OVCAR-8 ovarian; OVCAR-5 ovarian; OVCAR-4 ovarian; SK-OV-3 ovarian; IGROV1 ovarian; OVCAR-3 ovarian; HS 578T breast; NCI/ADR-RES ovarian.
Assay in all cases: NCI-60 one-dose screen, 48 h (100 = growth as untreated, 0 = no growth, -100 = all killed)
Common to all, as to conditions: 10 µM unless noted

For `O=C1c2ccccc2C(=O)c2c(NCCN=Cc3c(O)ccc4ccccc34)cccc21`, the growth with SK-MEL-2 melanoma was 107%; in the test on EKVX NSCLC, 73.3%; with SN12C renal, 85.2%; in the test on UO-31 renal it was 49.9%; in the test on TK-10 renal, 94.2%; in the test with ACHN renal, 65.3%. The growth in the test with A498 renal is 80.7%; in the test on CCRF-CEM leukemia, -46.1% (active); in the test on MOLT-4 leukemia it was 76.9%; in the test on SR leukemia, 32%; in the test on RPMI-8226 leukemia, 78.7%; in the test on OVCAR-8 ovarian, 69.9%. Further, the growth was 112% with OVCAR-5 ovarian; 94.3% in the test with OVCAR-4 ovarian; 84.2% in the test on SK-OV-3 ovarian; 65.5% with IGROV1 ovarian; 83.7% with OVCAR-3 ovarian; 82.7% in the test on HS 578T breast. Besides, in the test with NCI/ADR-RES ovarian, the growth was 85.5%.

Regarding `Nc1nc(Cl)c2c(C(F)(F)F)cn(CC3CCNCC3)c2n1`, the growth is 87.9% in the test with SK-MEL-2 melanoma; 88.8% with EKVX NSCLC; 85.7% with SN12C renal; 91.6% with UO-31 renal; 91.5% with TK-10 renal; 104% in the test with ACHN renal. In addition, the growth in the test on A498 renal is 107%; in the test with CCRF-CEM leukemia it was 51.9%; with MOLT-4 leukemia, 45.8%; in the test with SR leukemia, -38.7% (active); in the test on RPMI-8226 leukemia, 83.7%; with OVCAR-8 ovarian, -16.3% (active). Also, the growth is 110% in the test with OVCAR-5 ovarian; 101% in the test with OVCAR-4 ovarian; 107% with SK-OV-3 ovarian; -62.8% (active) in the test on IGROV1 ovarian; 94.7% in the test on OVCAR-3 ovarian; 88.7% with HS 578T breast. Moreover, the growth with NCI/ADR-RES ovarian was 109%.

As to `O=C(c1ccccc1)[C@H]1[C@@H]2CCCN2[C@]2(C(=O)Nc3ccc(F)cc32)[C@]12C(=O)Nc1ccccc12`, the growth in the test with SK-MEL-2 melanoma was 83.1%; with EKVX NSCLC it was 70.8%; in the test on SN12C renal, 92%; in the test with UO-31 renal it was 85.4%; in the test on TK-10 renal, 113%; in the test on ACHN renal, 88.6%. Moreover, the growth is 89.7% in the test on A498 renal; 76.8% in the test with CCRF-CEM leukemia; 59.5% in the test on MOLT-4 leukemia; 85.2% in the test on SR leukemia; 71.2% in the test with RPMI-8226 leukemia; 88.8% with OVCAR-8 ovarian. Moreover, the growth with OVCAR-5 ovarian is 91.7%; with OVCAR-4 ovarian it was 81.6%; with SK-OV-3 ovarian it was 83.8%; in the test with IGROV1 ovarian it was 81.3%; in the test on OVCAR-3 ovarian it was 83.7%; in the test with HS 578T breast, 96.1%. Also, the growth with NCI/ADR-RES ovarian was 96.7%.

For the compound `Cc1cccc[n+]1CCC[n+]1ccccc1C`, the growth in the test with SK-MEL-2 melanoma was 100%; with EKVX NSCLC, 94.6%; with SN12C renal, 101%; in the test on UO-31 renal, 99%; in the test with TK-10 renal, 88%; with ACHN renal, 109%. In addition, the growth in the test on A498 renal is 109%; in the test on CCRF-CEM leukemia, 99.6%; with MOLT-4 leukemia, 86.1%; in the test on SR leukemia, 96.2%; in the test on RPMI-8226 leukemia, 98.8%; in the test with OVCAR-8 ovarian, 105%. Further, the growth in the test with OVCAR-5 ovarian is 109%; in the test on OVCAR-4 ovarian, 110%; in the test with SK-OV-3 ovarian, 76.1%; with IGROV1 ovarian, 107%; with OVCAR-3 ovarian, 112%; with HS 578T breast it was 109%. For the same compound, the growth with NCI/ADR-RES ovarian was 106%.

On to `Cc1ccc2c(c1)Nc1ccc(C)cc1C2(C)C`, for which the growth in the test with SK-MEL-2 melanoma was 88.9%; with EKVX NSCLC, 87.8%; with SN12C renal it was 103%; in the test on UO-31 renal it was 91.3%; in the test on TK-10 renal, 102%; with ACHN renal, 112%. Also, the growth in the test on A498 renal was 118%; with CCRF-CEM leukemia it was 92.8%; in the test on MOLT-4 leukemia, 73.4%; in the test with SR leukemia it was 88.3%; in the test on RPMI-8226 leukemia, 85.4%; in the test on OVCAR-8 ovarian, 103%. For the same compound, the growth in the test on OVCAR-5 ovarian was 105%; with OVCAR-4 ovarian, 92.3%; with SK-OV-3 ovarian, 82.2%; with IGROV1 ovarian it was 106%; with OVCAR-3 ovarian it was 97.7%; in the test with HS 578T breast, 113%. For the same compound, the growth in the test with NCI/ADR-RES ovarian was 105%.

On to `FC(F)(F)c1cn(CC2CNC2)c2ncnc(Cl)c12`, for which the growth was 103% in the test with SK-MEL-2 melanoma; 109% in the test on EKVX NSCLC; 102% in the test on SN12C renal; 102% with UO-31 renal; 104% in the test with TK-10 renal; 104% in the test on ACHN renal. In addition, the growth in the test with A498 renal was 112%; in the test with CCRF-CEM leukemia, 86.7%; in the test on MOLT-4 leukemia, 89.9%; in the test on SR leukemia, 87%; with RPMI-8226 leukemia, 105%; with OVCAR-8 ovarian, 92.2%. The growth with OVCAR-5 ovarian is 112%; in the test on OVCAR-4 ovarian, 110%; in the test with SK-OV-3 ovarian, 108%; in the test with IGROV1 ovarian, 105%; with OVCAR-3 ovarian it was 103%; in the test on HS 578T breast it was 105%. Moreover, the growth in the test with NCI/ADR-RES ovarian was 102%.

As to `O=C(Nc1ccc(F)cc1)Nc1ccc(Br)c(C(F)(F)F)c1`, the growth is -11.1% (active) with SK-MEL-2 melanoma; 7.24% (active) with EKVX NSCLC; 11.3% in the test on SN12C renal; 7.01% (active) in the test with UO-31 renal; 10.4% with TK-10 renal; 2.25% (active) in the test on ACHN renal. Further, the growth in the test with A498 renal was 4.62% (active); with CCRF-CEM leukemia it was 6.73% (active); with MOLT-4 leukemia, 12.8%; in the test with SR leukemia, 13.8%; in the test with RPMI-8226 leukemia it was -29.7% (active); in the test with OVCAR-8 ovarian it was 11.4%. Moreover, the growth is 30.2% in the test with OVCAR-5 ovarian; 22.5% in the test on OVCAR-4 ovarian; -8.74% (active) with SK-OV-3 ovarian; 25.7% with IGROV1 ovarian; 11.9% with OVCAR-3 ovarian; 35.4% in the test on HS 578T breast. The growth in the test on NCI/ADR-RES ovarian was 1.19% (active).

For `Cc1ccn2cc(Cc3cc(=O)oc4c3ccc3ccccc34)c(=O)nc2c1`, the growth is 80.6% in the test on SK-MEL-2 melanoma; 92.5% in the test on EKVX NSCLC; 96.4% in the test on SN12C renal; 80.2% in the test on UO-31 renal; 124% in the test on TK-10 renal; 95.5% with ACHN renal. For the same compound, the growth with A498 renal was 111%; in the test on CCRF-CEM leukemia, 95.8%; in the test on MOLT-4 leukemia, 87.9%; with SR leukemia, 92.7%; in the test with RPMI-8226 leukemia, 93.3%; with OVCAR-8 ovarian, 100%. Also, the growth is 102% in the test with OVCAR-5 ovarian; 101% in the test on OVCAR-4 ovarian; 90.1% in the test on SK-OV-3 ovarian; 97% with IGROV1 ovarian; 104% in the test with OVCAR-3 ovarian; 95.2% in the test with HS 578T breast. In addition, the growth in the test on NCI/ADR-RES ovarian is 105%.
